Data published in PubChem BioAssay.
“And” between values parts separate entries of the source, which are not always exact repeats. Equal entries are not always repeated. The source made the active and inactive calls. Cut-off read from the data, not from the text of the source, unless noted: active = inhibition above about 80%; inactive = the rest.

Legend:
[1] = viability loss with induced miR-34 in A549 – imaging, A549 dox-inducible miR-34, nuclei and caspase counts, primary screen (AID 1347080;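 active = compounds whose cell count with miR-34 switched on is under 0.7 times the count with it off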); conditions: A549 miR-34 inducible, Hoechst nuclei count, 48 h
[2] = MELAS cybrid and Rieske KO viability enhancers – cell-based, MELAS cybrids, Rieske KO mouse fibroblasts, CellTiter-Glo, primary screen (AID 1508586;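 active = mean z-score across replicates of 1.96 or higher in either the MELAS or the Rieske mutant cell line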;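 note: z relative to plate mean and SD of compound and empty wells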); conditions: low glucose
[3] = growth inhibition, single agent or in combination, cell-based, chromothripsis tumors, cisplatin or BGB combos (AID 1671449); conditions: LFS_MB_P medulloblastoma cells;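 note: cells exposed for 96 hours; 0% = vehicle DMSO and 100% = killing by high DMSO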
[4] = growth inhibition, single agent and combos, cell-based, chromothripsis tumors, cisplatin or BGB combos (AID 1671450); conditions: HDN33 neuroblastoma cells, stronger effect = higher value;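 note: cells exposed to compound for four days; 0% = vehicle DMSO and 100% = cell killing by high DMSO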
[5] = growth inhibition, single agents and combos, ICB984, cell-based, cisplatin or BGB combos, synergistic combos for chromothripsis tumors (AID 1671451; call rule not given here;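 note: cells exposed for 96 hours before readout; 0% = vehicle DMSO and 100% = killing by high DMSO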); conditions: ICB984 medulloblastoma cells, drug combinations, stronger effect = higher value
[6] = growth inhibition, single agents and combos, LFS_MB_1R, cell-based, cisplatin or BGB combos, synergistic combos for chromothripsis tumors (AID 1671452); conditions: LFS_MB_1R medulloblastoma cells, stronger effect = higher value;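 note: cells exposed for 96 hours before readout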
[7] = growth inhibition, single agents and combos, HTB85, cell-based, BGB or cisplatin IC20 combos, synergistic combos for chromothripsis tumors (AID 1671453); conditions: HTB85 osteosarcoma cells, drug combinations, stronger effect = higher value;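 note: cells exposed for 96 hours before readout; 0% = vehicle DMSO and 100% = high DMSO killing control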
[8] = growth inhibition, single agents and combos, CRL2098, cell-based, BGB or cisplatin IC20 combos, synergistic combos for chromothripsis tumors (AID 1671454); conditions: CRL2098 osteosarcoma cells, drug combinations, stronger effect = higher value;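 note: cells exposed for 96 h before readout; 0% = vehicle DMSO and 100% = killing by high DMSO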
[9] = growth inhibition, single agents and combos, HD-MB03, cell-based, BGB or cisplatin IC20 combos, synergistic combos for chromothripsis tumors (AID 1671455; in the data active = inhibition above about 83%;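 note: 0% = vehicle DMSO and 100% = high DMSO as cytotoxic control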); conditions: HD-MB03 medulloblastoma cells, stronger effect = higher value
[10] = growth inhibition, single agents and combos, UWB1.289, cell-based, BGB or cisplatin combos, synergistic combos for chromothripsis tumors (AID 1671456); conditions: UWB1.289 ovarian carcinoma cells, stronger effect = higher value;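 note: cells exposed to compound for four days; 0% = vehicle DMSO and 100% = killing by high DMSO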
[11] = growth inhibition, single agents and combos, LFS_MB_2R, cell-based, cisplatin combos, synergistic combos for chromothripsis tumors (AID 1671457); conditions: LFS_MB_2R medulloblastoma cells, stronger effect = higher value;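 note: cells exposed to compound for four days before readout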
[12] = growth inhibition, MDA-MB-436, cell-based, BGB or cisplatin combos, synergistic combos for chromothripsis tumors (AID 1671458; call rule not given here;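 note: cells exposed for 96 hours; 0% = vehicle DMSO and 100% = killing by high DMSO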); conditions: MDA-MB-436 breast carcinoma growth inhibition, drug combinations, stronger effect = higher value
[13] = UWB1.289_BRCA1 ovarian cancer growth, cell-based, BGB or cisplatin combinations (AID 1671459); conditions: UWB1.289 BRCA1 ovarian carcinoma, drug combinations, stronger effect = higher value
[14] = drug combination toxicity in non-malignant astrocytes – cell-based, BGB or cisplatin IC20 combos, cytotoxicity control for chromothriptic childhood tumor combination screen (AID 1671460); conditions: Human astrocytes, viability inhibition, drug combinations, at 0.5 µM, stronger effect = higher value;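 note: cells exposed to compounds for 96 hours before viability readout; 0% = vehicle and 100% = killing control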
[15] = BT084 cell growth, single and combined drugs, ICGC_MB145, cisplatin and BGB IC40 combos (AID 1671461); conditions: BT084 medulloblastoma cells, drug combinations, stronger effect = higher value;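 note: cells exposed to drugs for 96 hours; 0% = vehicle DMSO and 100% = high DMSO full killing control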
[16] = RCMB18 cell growth, single agent and combined, cisplatin and BGB IC40 combos (AID 1671462); conditions: RCMB18 medulloblastoma cells, stronger effect = higher value;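 note: cells exposed to compound for four days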
[17] = CRL1545 cell growth, single agent and combined, cisplatin and BGB IC20 combos (AID 1671464); conditions: CRL1545 osteosarcoma cells, stronger effect = higher value;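 note: cells exposed to compound for 96 hours before readout; 0% = vehicle DMSO and 100% = high DMSO killing control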
[18] = measured here: combination with BGB IC40, at 0.05 µM
[19] = measured here: with BGB IC20 combination, at 0.5 µM
[20] = measured here: with cisplatin IC20 combination, at 0.5 µM
[21] = measured here: combination with cisplatin, at 0.5 µM
[22] = measured here: combination with cisplatin, at 5 µM

CC(Oc1cc(-c2cnn(C3CCNCC3)c2)cnc1N)c1c(Cl)ccc(F)c1Cl (centres undefined)
fold change ([1]; stronger effect = lower value, cell number ratio, induced over uninduced): 0.89 (inactive) and 0.888 (inactive) | fold change ([1]; measured here: relative caspase fold change +Dox/-Dox): 0.695 and 1.44 | cell count ([1]; measured here: total cells with miR-34 induction, stronger effect = lower value): 6060 and 1510 | cell count ([1]; measured here: total cells without miR-34 induction): 6810 and 1700 | z-score ([2]; MELAS cybrid survival, CellTiter-Glo 48 h, stronger effect = higher value): -0.618 (inactive) and 0.388 (inactive) | z-score ([2]; Rieske KO mouse fibroblast survival, CellTiter-Glo 72 h): -0.613 and -1.18 | inhibition ([3]; at 0.5 µM, stronger effect = higher value): -14.5% (inactive) | inhibition ([3]; measured here: combination with BGB IC20, at 0.005 µM): -15.8% | inhibition ([3]; measured here: combination with BGB IC40, at 0.005 µM): -3.96% | inhibition [3, 18]: -10.8% | inhibition ([3]; measured here: combination with cisplatin, at 0.5 µM, stronger effect = higher value): -18.2% | inhibition ([3]; measured here: combination with cisplatin, at 5 µM, stronger effect = higher value): -60.7% | inhibition ([4]; BGB combo, at 5 µM): 54.9% | inhibition ([4]; at 0.5 µM): 3.71% (inactive) | inhibition ([4]; cisplatin combo, at 5 µM): 68.7% | inhibition [4, 19]: -2.84% | inhibition [4, 20]: 14.2% | inhibition ([4]; single agent, at 5 µM): 74.1% | inhibition ([5]; BGB IC20 combo, at 0.005 µM): 9.17% | inhibition ([5]; BGB IC40 combo, at 0.005 µM): -17.8% | inhibition ([5]; BGB IC40 combo, at 0.05 µM): 44.6% | inhibition ([5]; at 0.5 µM): -13.1% (inactive) | inhibition ([5]; cisplatin combo, at 0.05 µM): 42.6% | inhibition ([5]; cisplatin combo, at 0.5 µM): -13.5% | inhibition ([5]; cisplatin combo, at 5 µM): -41.4% | inhibition ([5]; measured here: 5 uM single agent, at 5 µM): -10.6% | inhibition ([6]; at 0.5 µM): -9.48% (inactive) | inhibition [6, 18]: 5.36% | inhibition [6, 21]: -34% | inhibition [6, 22]: 26.2% | inhibition ([7]; at 0.5 µM): 2.72% (inactive) | inhibition ([7]; measured here: with BGB IC20, at 0.5 µM): 0.991% | inhibition ([7]; measured here: with BGB IC20, at 5 µM): 44.7% | inhibition ([7]; measured here: with cisplatin IC20, at 0.5 µM): 4.34% | inhibition ([7]; measured here: with cisplatin IC20, at 5 µM): 12.6% | inhibition ([7]; single agent, at 5 µM): 47.7% | inhibition ([8]; at 0.5 µM): -32.5% (inactive) | inhibition ([8]; measured here: combination with BGB at IC20, at 0.5 µM): -20.2% | inhibition ([8]; measured here: combination with cisplatin at IC20, at 0.5 µM): -64.1% | inhibition ([9]; at 0.5 µM): 3.43% (inactive) | inhibition ([9]; measured here: combo with BGB at IC20, at 0.5 µM): -2.99% | inhibition ([9]; measured here: combo with cisplatin at IC20, at 0.5 µM): 13.3% | inhibition ([10]; at 0.5 µM): 11.5% (inactive) | inhibition ([10]; measured here: inhibition with BGB combination, at 0.05 µM): 17.9% | inhibition ([10]; measured here: inhibition with cisplatin combination, at 0.05 µM): 12.8% | inhibition ([11]; at 0.5 µM): -6.87% (inactive) | inhibition [11, 21]: -10.6% | inhibition [11, 22]: 26.8% | inhibition ([12]; at 0.5 µM): 2.15% (inactive) | inhibition ([12]; measured here: BGB combination, at 0.5 µM): 0.074% | inhibition ([12]; measured here: BGB combination, at 5 µM): 18.2% | inhibition ([12]; measured here: cisplatin combination, at 0.5 µM): 3.61% | inhibition ([12]; measured here: cisplatin combination, at 5 µM): 29.4% | inhibition ([13]; BGB combination, concentration series, at 5 µM): 53.7% | inhibition ([13]; at 0.5 µM): 8.71% (inactive) | inhibition ([13]; cisplatin combination, concentration series, at 5 µM): 38.8% | inhibition [14]: -2.23% (inactive) | inhibition ([14]; measured here: combo with BGB IC20): -5.88% | inhibition ([14]; measured here: combo with cisplatin IC20): -4.28% | inhibition ([15]; at 0.5 µM): 5.1% (inactive) | inhibition ([15]; cisplatin combination, at 0.5 µM): -5.89% | inhibition ([15]; cisplatin combination, at 5 µM): 96.5% | inhibition ([15]; measured here: BGB IC40 combination 0.05 uM, at 0.05 µM): -35.9% | inhibition ([15]; single agent, at 5 µM): 55.8% | inhibition ([16]; at 0.5 µM): 16.2% (inactive) | inhibition ([16]; cisplatin combo, at 5 µM): 34.5% | inhibition ([16]; measured here: BGB IC40 combination, at 0.05 µM): 5.63% | inhibition [16, 21]: 33% | inhibition ([16]; single agent, at 5 µM): 51.6% | inhibition ([17]; at 0.5 µM): -10% (inactive) | inhibition [17, 19]: -14.1% | inhibition [17, 20]: -9.79% | inhibition ([17]; single agent, at 0.05 µM): 7.84% | inhibition ([17]; single agent, at 5 µM): 64%
